# Assay results published in paper PMC5540273 (PLoS ONE, 2017).
# Legend:
# Conditions in all cases: concentration: 1 μM, replicates: in singlicate; n = 1
# TIE1 = tested on: TIE1
# TIE2 = tested on: T1, TIE2
# T1 construct: gene TEK
# TLK1 = tested on: TLK1
# TLK2 = tested on: TLK2
# TNIK = tested on: TNIK
# TNK1 = tested on: TNK1
# TNK2 = tested on: TNK2
# TNNI3K = tested on: TNNI3K
# TRKA = tested on: T2, TRKA
# T2 construct: gene NTRK1
# TRKB = tested on: TRKB
# TRKC = tested on: T3, TRKC
# T3 construct: gene NTRK3
# TRPM6 = tested on: TRPM6
# TSSK1B = tested on: TSSK1B
# TSSK3 = tested on: TSSK3
# TTK = tested on: TTK
# TXK = tested on: TXK
# [1] = tested on: TYK2(JH1domain-catalytic)
# [2] = tested on: TYK2(JH2domain-pseudokinase)
# TYRO3 = tested on: TYRO3
# ULK1 = tested on: ULK1
# 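Also: KINOMEscan kinase panel screen.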
Compound,%Inh (TIE1) [%],%Inh (TIE2) [%],%Inh (TLK1) [%],%Inh (TLK2) [%],%Inh (TNIK) [%],%Inh (TNK1) [%],%Inh (TNK2) [%],%Inh (TNNI3K) [%],%Inh (TRKA) [%],%Inh (TRKB) [%],%Inh (TRKC) [%],%Inh (TRPM6) [%],%Inh (TSSK1B) [%],%Inh (TSSK3) [%],%Inh (TTK) [%],%Inh (TXK) [%],%Inh [1] [%],%Inh [2] [%],%Inh (TYRO3) [%],%Inh (ULK1) [%]
Cc1ccc(C)c(NC(=O)NCCNc2ccnc(Nc3ccc(F)cc3)n2)c1 [GSK1379878],0,0,1,0,0,0,9,0,10,0,15,0,0,22,0,3,26,6,0,0
CC(C)(C)OC(=O)NC1CCCN(c2cc(-c3ccc4c(N)n[nH]c4c3)nc(N)n2)C1 (stereo not drawn) [GSK2286096],0,0,0,0,0,10,13,6,0,0,0,39,0,96.5,0,0,66,0,0,1
O=C(Nc1ccccc1)Nc1ccc(Oc2ccc3nccn3n2)cc1,13,46,0,0,0,43,10,82,0,0,0,0,1,0,0,12,0,0,19,0
CN1c2ccc(-c3ccc(C(=O)NCCO)cc3)cc2-c2[nH]ncc2S1(=O)=O,0,3,22,30,43,52,10,3,0,0,0,2,0,0,10,0,51,89,25,0
CSc1nn2c(=O)cc(N3CCOCC3)nc2n1Cc1cccc(Cl)c1Cl [GSK2347225],14,2,4,0,3,3,24,15,1,0,0,0,26,30,0,0,12,0,5,7
Cc1cc(N2CCC(NS(=O)(=O)c3ccc(F)cc3)CC2)nc(Nc2cccc(C#N)c2)n1.O=C(O)C(F)(F)F [GSK1653537],3,0,5,0,0,0,11,0,0,0,0,0,27,8,1,0,0,2,0,0
Nc1nc(-c2ccc3c(N)n[nH]c3c2)cc(N2CCC[C@@H](C(=O)Nc3ccccc3)C2)n1.O=C(O)C(F)(F)F.O=C(O)C(F)(F)F [GSK2288359],0,0,15,10,0,0,1,5,0,0,0,34,0,24,0,8,18,1,0,9
CC(C)N1CCC(n2cnc(-c3ccc(F)cc3)c2-c2ccnc(N)n2)CC1 [SB-223132],0,96.9,5,0,11,3,0,4,0,0,0,0,0,0,14,21,0,2,0,0
FC(F)(F)c1ccc(-c2cc(-c3c[nH]nc3-c3ccccn3)ccn2)cc1 [GW599550],4,0,11,11,78,0,16,0,0,0,14,38,13,7,0,0,20,21,0,0
